Assay results as given in PubChem BioAssay (NCI).
The panel holds about 83,000 compounds, 20% with a hit somewhere; the sample as a whole holds those more often.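 Treatment: one concentration, 48 hours, 96-well format. Scoring: percent growth, with anything below 10 considered active.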 Values without a mark were called inactive. Activity calls are given as the source filed them.

Key:
Test in all cases: NCI-60 one-dose screen, 48 h (100 = growth as untreated, 0 = no growth, -100 = all killed)
Settings in all cases: 10 µM unless noted
NCI-H23 lung = tested on: NCI-H23 lung
NCI-H322M lung = tested on: NCI-H322M lung
HOP-62 NSCLC = tested on: HOP-62 NSCLC
NCI-H460 lung = tested on: NCI-H460 lung
HOP-92 NSCLC = tested on: HOP-92 NSCLC
NCI-H522 lung = tested on: NCI-H522 lung
A549/ATCC NSCLC = tested on: A549/ATCC NSCLC
786-0 renal = tested on: 786-0 renal
DU-145 prostate = tested on: DU-145 prostate
K-562 leukemia = tested on: K-562 leukemia
MALME-3M melanoma = tested on: MALME-3M melanoma
MDA-MB-231 breast = tested on: MDA-MB-231 breast
RXF 393 renal = tested on: RXF 393 renal
SF-268 CNS = tested on: SF-268 CNS
SF-295 CNS = tested on: SF-295 CNS
SF-539 CNS = tested on: SF-539 CNS
UACC-257 melanoma = tested on: UACC-257 melanoma
M14 melanoma = tested on: M14 melanoma
HCT-15 colon = tested on: HCT-15 colon
COLO 205 colon = tested on: COLO 205 colon

| Structure (SMILES) | growth (NCI-H23 lung) | growth (NCI-H322M lung) | growth (HOP-62 NSCLC) | growth (NCI-H460 lung) | growth (HOP-92 NSCLC) | growth (NCI-H522 lung) | growth (A549/ATCC NSCLC) | growth (786-0 renal) | growth (DU-145 prostate) | growth (K-562 leukemia) | growth (MALME-3M melanoma) | growth (MDA-MB-231 breast) | growth (RXF 393 renal) | growth (SF-268 CNS) | growth (SF-295 CNS) | growth (SF-539 CNS) | growth (UACC-257 melanoma) | growth (M14 melanoma) | growth (HCT-15 colon) | growth (COLO 205 colon) |
| --- | --- | --- | --- | --- | --- | --- | --- | --- | --- | --- | --- | --- | --- | --- | --- | --- | --- | --- | --- | --- |
| CNCCNc1nc2ccccc2c2c(=O)c3cccc(C)c3sc12 | 58.2% | 40.9% | 25.6% | 9.45% (active) | 44% | 27.8% | 35.7% | 57.3% | 27.8% | -52.5% (active) | -11.3% (active) | -18% (active) | 50.8% | 53.7% | 76% | 52.4% | 82% | -40.9% (active) | -21.3% (active) | – |
| CC(=O)c1ccc(Nc2nc(NCCO)nc(Nc3ccc(Cl)cc3)n2)cc1 | 99.1% | 97.1% | 100% | 93.6% | 86.4% | 81.2% | 85.6% | 104% | 94.8% | 78% | 93.5% | 82.5% | 67.2% | 91.9% | 97.8% | 87.2% | 88.4% | 114% | 73.9% | – |
| COc1ccc(/C(C#N)=C/c2nc3c(N4CCOCC4)nc(Cl)nc3n2C)cc1OC | 24% | 29.9% | 25.3% | -15.2% (active) | -12.2% (active) | -28.4% (active) | 21.1% | -61.5% (active) | 8.07% (active) | 0.867% (active) | 32.7% | 9.29% (active) | -67.5% (active) | 14.5% | -6.46% (active) | -26.5% (active) | 16.2% | -49.1% (active) | -40.8% (active) | – |
| O=C(/C=C/c1ccc(F)cc1)c1ccc(Nc2nc(NCCO)nc(Nc3ccc(Cl)cc3)n2)cc1 | 89.1% | 93.1% | 80.8% | 61.6% | 87.8% | 81.1% | 51.1% | 69.8% | 84.6% | 45.4% | 96.6% | 71.9% | 51.2% | 71.9% | 91% | 74.4% | 99.5% | 83.3% | 26.7% | – |
| CCCN1CCN(c2ccc3nc(-c4ccc5nc(-c6cc(OC)ccc6OC)[nH]c5c4)[nH]c3c2)CC1 | 103% | 115% | 117% | 100% | 110% | 113% | 115% | 101% | 114% | -45.3% (active) | 139% | 107% | 93.3% | 106% | 104% | 96.2% | 110% | 111% | 62.1% | – |
| COc1cc(CNC(=O)Cc2ccccc2)ccc1OCc1cn(-c2ccc(F)cc2)nn1 | 94.9% | 103% | 104% | 101% | 107% | 90.1% | 97.5% | 104% | 108% | 91.8% | 114% | 89.5% | 125% | 98.1% | 101% | 99.5% | 97.7% | 101% | 106% | – |
| O=C(/C=C/c1ccc(C(F)(F)F)cc1)c1ccc(Nc2nc(NCCO)nc(Nc3ccc(Cl)cc3)n2)cc1 | 76.4% | 86.1% | 53.2% | 28.7% | 70.5% | 65.3% | 26.6% | -41% (active) | 58% | 12.5% | 96.3% | 59.3% | 42.8% | 50.6% | 79.6% | 51.3% | 92.1% | 54.7% | 6.59% (active) | – |
| COc1ccc2occ(C3=C(c4c[nH]c5ccccc45)C(=O)NC3=O)c2c1 | 62.2% | 79% | 41.6% | 22.5% | 67.2% | 33% | 40.8% | 74.7% | 92.1% | 21.6% | 46.7% | 28% | 34.5% | 52% | 35.6% | 51.8% | 76.3% | 27.3% | 24.1% | – |
| CNCCNc1nc2ccccc2c2c(=O)c3cccc(OC)c3sc12 | 47.1% | 33.8% | 34.1% | -68.2% (active) | 5.16% (active) | 27.5% | 17.9% | 26.5% | 12.6% | -39% (active) | 59.6% | 13.8% | 41.5% | 37.8% | 52.6% | 34.9% | 64% | -71.3% (active) | -39.9% (active) | – |
| O=c1c2cc(F)ccc2sc2c(Nc3ccncc3)nc3ccccc3c12 | 45.9% | 81.4% | 34.7% | -76.7% (active) | 54.5% | 5.65% (active) | -43.8% (active) | -79.8% (active) | 4.28% (active) | -47.1% (active) | 22% | -89.7% (active) | -42% (active) | -10.4% (active) | 101% | 70.8% | 113% | -27.2% (active) | -70.5% (active) | – |
| COC(=O)c1c2c(c(C)[n+]([O-])c1C)C(=O)C(NCc1ccc(F)c(F)c1)=CC2=O | -5.8% (active) | 13.4% | 33.1% | 4.7% (active) | 51.1% | 22% | 8.81% (active) | 48.2% | 42% | 18.4% | -70.8% (active) | -2.52% (active) | 32.2% | 12% | 18.2% | 2.45% (active) | -30% (active) | 4.33% (active) | 6.07% (active) | – |
| Cc1ccc2c(n1)C(=O)C(Oc1ccc(Br)cc1)=CC2=O | 94.5% | 99.6% | 116% | 99.1% | 108% | -27% (active) | 100% | 104% | 110% | 77% | 115% | 91.1% | 104% | 88.4% | 103% | 104% | 106% | 94.9% | 84.7% | – |
| COc1cc(/C=C2\Oc3cc(OCCCN4CCCC4)ccc3C2=O)cc(OC)c1 | 69.9% | – | 91.5% | -71.1% (active) | 67.6% | 76.7% | 33.2% | 73.6% | 33.6% | -63.3% (active) | 93% | 53.7% | 60.4% | 72.5% | 85.7% | -90.3% (active) | 81.4% | -60.1% (active) | 5.66% (active) | 71% |
| C[C@@H](C(=O)NCCCC#Cc1cnc(Nc2ccc(C#N)cc2)nc1NC1CC1)N(C)C(=O)/C=C/CN(C)C | 22.8% | 63% | 44.2% | 15.3% | 107% | 59.1% | 32.8% | 39.8% | 38.4% | 14.1% | 22.5% | 77.8% | -1.36% (active) | 48.4% | 25.9% | 9.99% (active) | 40.2% | 26.7% | 29.9% | – |
| O=C(/C=C/c1ccccc1)c1ccc(Nc2nc(NCCO)nc(Nc3ccc(Cl)cc3)n2)cc1 | 82.7% | 91.6% | 93.2% | 81% | 96.2% | 83.3% | 64.6% | 83.9% | 73.6% | 36.1% | 98.7% | 71.4% | 73.2% | 73.8% | 96.1% | 73% | 94.7% | 99.9% | 8.55% (active) | – |
| O=c1c2cccc(F)c2sc2c(N3CCNCC3)nc3ccccc3c12 | 51% | 37.9% | 37.2% | -77.2% (active) | 35.3% | 48.6% | 21.8% | 37% | 22.3% | -42.1% (active) | 53.5% | 34.6% | 42.4% | 41.4% | 74.6% | 48.9% | 8.99% (active) | -27.4% (active) | 5.87% (active) | – |
